HIF-2a inh: HIF-2a reporter inhibitors, primary screen, luminescence, 786-0 RCC cells; 786-0 RCC cells HIF-2a reporter, luciferase luminescence, overnight; inhibition, % at 18.8 µM; actives 0.72% (n = 360,000); AID 624352, 2012;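 active means inhibition of the luminescence signal of 40% or more relative to plate controls, in a single-dose primary screen at 18.75 µM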
CHOP inh: inhibitors of CHOP promoter induction, primary screen, cell-based, unfolded protein response, luciferase reporter | CHO-K1 CHOP-promoter luciferase, tunicamycin-induced, 15-18 h | inhibition, % at 10 µM | actives 3.8% (n = 220,000);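 active means compounds that reduced the stress-induced luciferase reporter signal by more than about 70% of percent inhibition, limit read from the data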
CF NFkB block: inhibitors of PAF-induced NF-kB signaling, primary screen, cell-based, GFP fluorescence, uHTS. KKLEB NF-kB-GFP reporter, GFP fluorescence overnight. inhibition, % at 5 µM. actives 0.86% (n = 360,000). AID 588850, 2011;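 active means at least 50% inhibition at 5 µM, scaled per plate between neutral and stimulator controls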;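 further: PAF is a Pseudomonas aeruginosa culture filtrate used as stimulus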
MITF TRPM1 inh: inhibitors of MITF-dependent TRPM1 promoter reporter, primary screen, cell-based, SK-MEL-5, single point, luciferase | SK-MEL-5 TRPM1 promoter luciferase, 24 h | inhibition, % at 12.5 µM | actives 0.83% (n = 330,000);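 active means mean inhibition across replicates of 60% or more, whatever share of single replicates reaches that level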
KKLEB cytotox: cytotoxicity in KKLEB CF airway cells, primary screen, cytotoxicity control for CF NF-kB inhibitor project, cell-based, uHTS, fluorescence assay plates | actives 0.36% (n = 360,000) | activity change (cytotoxicity), % at 5 µM | KKLEB CF airway cells viability, ATPlite luminescence, overnight; hits give low values; cells stimulated with P. aeruginosa culture filtrate;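 active means corrected activity change at or below -50% at 5 µM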
Peg3 prom inh: Peg3 promoter-driven luciferase inhibitors, primary screen, cell-based, HeLa, luciferase luminescence. actives 1.7% (n = 360,000). inhibition, % at 20 µM. HeLa PEG-Prom luciferase reporter, overnight;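 active means inhibition of at least 50% at 20 µM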
CF NFkB inh conf: inhibitors of PAF-induced NF-kB signaling, retest, confirmation, cell-based, GFP fluorescence, single concentration. shares compounds with CF NFkB block. KKLEB CF airway cells, overnight. inhibition, % at 5 µM. actives 64% (n = 1,300). AID 602472, 2012; in the data active means inhibition above about 40%;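 further: stimulus PAF is a Pseudomonas aeruginosa filtrate and not platelet activating factor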
Each line names hits and unclear results; the compound was inactive in the other large screens (follow-up assays come after a bar, where shown). Shown are actives, neighbours in structure and some others; about 4.3% of the full set was active somewhere.

CC(=O)Nc1ccc(NC(=O)COC(=O)c2c3c(nc4ccccc24)CCN(Cc2ccccc2)C3)cc1	CF NFkB block 57 | CF NFkB inh conf 72
O=C(NCc1ccccc1)C1=C[C@H](c2csc3ccccc23)C[C@H](OCc2ccc(CO)cc2)O1	CF NFkB block 53 | CF NFkB inh conf 60
O=[N+]([O-])c1ccc(N2CCN(c3ccccc3O)CC2)cc1	none (no result: CHOP inh)
CCCn1c(-c2nonc2N)nc2ccccc21	CF NFkB block 66 | CF NFkB inh conf 61
Cc1nc2sc3c(NCc4ccco4)ncnc3c2c2c1COC(C)(C)C2	CF NFkB block 72 | CF NFkB inh conf inactive
COc1ccc(/C=N/NC(=O)c2[nH]c3ccc(Br)cc3c2-c2ccccc2)cc1	CF NFkB block 81.0, MITF TRPM1 inh 68.3 | CF NFkB inh conf 81.4
O=C(Oc1ccc(F)cc1C(=O)/C=C/c1cccs1)c1cccc([N+](=O)[O-])c1	CF NFkB block 50 | CF NFkB inh conf 60
CCOc1cccc(NC(=O)C2CC(=O)N(C)C(=Nc3ccccc3)S2)c1 (stereo not given)	none
O=C(CN1C(=O)NC(CCc2ccccc2)C1=O)Nc1ccc(F)c(F)c1F (stereo not given)	none (no result: CHOP inh)
O=C(N/N=C/c1ccccc1Cl)c1[nH]c2ccc(Br)cc2c1-c1ccccc1	CF NFkB block 63.2 | CF NFkB inh conf 76.0
O=C(Nc1cccc(Br)c1)c1cccc(OC(=S)N2CCOCC2)c1	none (no result: CHOP inh)
COc1ccc(Cl)cc1NC(=O)c1nnn(CC(=O)Nc2ccc(OC)c(OC)c2)c1N	CF NFkB block 50.3 (no result: CHOP inh) | CF NFkB inh conf inactive
Cc1nnsc1S(=O)c1ccc(Cl)c(Cl)c1 (stereo not given)	none (no result: CHOP inh)
CC1=NN(c2cccc(F)c2)C(=O)/C1=C/c1ccc(N(C)C)cc1	none (no result: CHOP inh)
COc1cccc(Nc2ncnc3ccc(Br)cc23)c1	CF NFkB block 62 (no result: CHOP inh, MITF TRPM1 inh) | CF NFkB inh conf 87
O=C(CSc1nnc(-c2ccc(O)cc2)o1)N1CCOCC1	none
CC(=O)c1c(C)n(-c2ccccc2)c2ccc(O)cc12	CF NFkB block 59 | CF NFkB inh conf 72
c1ccc2c(c1)cnc1ccccc12	none
O=C(Nc1ccc(Oc2ccc(NC(=O)Nc3ccc([N+](=O)[O-])cc3)cc2)cc1)Nc1ccc([N+](=O)[O-])cc1	CF NFkB block 52 | CF NFkB inh conf 61
Nc1cc(N)nc(SCC(=O)NC2CCCCCCC2)n1	none (no result: CHOP inh)
CCCCn1nc(C(=O)N2CCN(S(=O)(=O)c3ccccc3)CC2)c2ccccc2c1=O	none (no result: CHOP inh)
S=C(Nc1cccc2ccccc12)Nc1cccc2ccccc12	CF NFkB block 84 (no result: CHOP inh) | CF NFkB inh conf inactive
Oc1c(C(c2ccccc2)N2CCCCC2)ccc2ccccc12 (stereo not given)	CF NFkB block 68.1 (no result: CHOP inh, MITF TRPM1 inh) | CF NFkB inh conf inactive
O=C(O)c1cc2c([nH]c1=O)CCCC2	none (no result: CHOP inh)
COc1ccc2cc([C@@H](C)C(=O)O)ccc2c1	none (no result: CHOP inh)
O=C(/C=C/c1cccs1)Nc1cccc(NC(=O)/C=C/c2cccs2)n1	CF NFkB block 58 | CF NFkB inh conf 64
O=C(COC(=O)c1c2c(nc3ccccc13)CCN(Cc1ccccc1)C2)Nc1c(F)cccc1F	CF NFkB block 75, Peg3 prom inh 50 | CF NFkB inh conf 76
Cc1ccc(CC(=O)NNC(=O)c2cccs2)cc1C	none (no result: CHOP inh)
COc1ccccc1N=Nc1ccc(O)c2ncccc12	none (no result: CHOP inh)
CC1CCC(C(C)C)C(OCC(O)CNC(C)(C)C)C1 (stereo not given)	none
COc1ccccc1CN(C)C(=O)c1cccc(S(=O)(=O)N2CCCc3ccccc32)c1	none (no result: CHOP inh)
CCCCCN(C(=O)CCC(=O)OC(C)C(=O)c1ccccc1)c1c(N)n(CCCC)c(=O)[nH]c1=O (stereo not given)	none (no result: CHOP inh)
CC(C)C[C@H]1CNC(=S)N1C[C@H]1CCCN1C[C@H](Cc1ccccc1)N1C[C@H](Cc2ccc(O)cc2)N(CC2CCCCC2)C1=S	CF NFkB block 65, Peg3 prom inh 93 (no result: CHOP inh, MITF TRPM1 inh) | CF NFkB inh conf inactive
O=c1c(O)c(-c2ccccc2)oc2cc(O)cc(O)c12	CF NFkB block 59.6 (no result: CHOP inh) | CF NFkB inh conf 62.0
C#CCOc1ccc(/C=C2/C(=O)NN(c3ccc(F)cc3)C2=O)cc1OC	none (no result: CHOP inh)
O=C(Nc1ccc2c(c1)OCO2)c1cc(-c2ccc(O)cc2)on1	CF NFkB block 52 (no result: CHOP inh) | CF NFkB inh conf inactive
O=CNc1c(Cl)cc2c(c1Cl)Cc1cc([N+](=O)[O-])ccc1-2	none (no result: CHOP inh)
CC(=O)Nc1ccc(S(=O)(=O)NNC(=O)c2cccc(Cl)c2)cc1	none
COc1cccc(N2CCN(c3c(C#N)c(C(F)(F)F)nn3C)CC2)c1	CF NFkB block 52 | CF NFkB inh conf 61
C#CCOCCOCCOCCNc1nc(N2CCN(C(=O)[C@H](CCCCN)n3cc(CN)nn3)CC2)nc(N2CCN(C(=O)[C@H](CC(N)=O)n3cc(C(N)[C@H](C)CC)nn3)CC2)n1 (stereo not given in full)	none (no result: CHOP inh)
CCC(c1nc2ccccc2[nH]1)n1c(-c2ccc3ccccc3c2)nc2ccccc21 (stereo not given)	none (no result: CHOP inh, CF NFkB block, MITF TRPM1 inh, KKLEB cytotox, Peg3 prom inh)
CC(=O)OCC(=O)c1c[nH]c2ccccc12	none (no result: MITF TRPM1 inh)
CCCCN1C(=O)C(=O)c2cc(Cl)ccc21	CF NFkB block 63.4 (no result: CHOP inh) | CF NFkB inh conf 47.1
COc1cc(C(=O)Nc2nnc(-c3sccc3C)s2)cc(OC)c1OC	CF NFkB block 54 | CF NFkB inh conf 59
COc1ccc(C(=O)OCC(=O)N2CCCCC2)cc1[N+](=O)[O-]	none
COc1cc(/C=N/NC(=O)c2ccccc2O)ccc1OCC(=O)Nc1ccccc1	none (no result: CHOP inh)
Cc1nc2ncnn2c(C)c1CCC(=O)N1CCN(c2ccccn2)CC1	none
CC(C)[C@H](CO)Nc1nc(NCc2ccc(S(N)(=O)=O)cc2)c2ncn(C(C)C)c2n1	CF NFkB block 70.7 | CF NFkB inh conf 103.6
COc1ccccc1CNC(=O)C1(NC(=O)Nc2ccc(C)cc2)CCCCC1	none
